According to PubChem BioAssay AID2330 (Broad Institute, 2010):
About 2,800 (7.6%) of roughly 37,000 compounds were called active. Roughly 1% stayed inconclusive and do not appear here. This excerpt belongs to a sample that is enriched for actives. Unmarked numbers belong to inactive results. Cut-off read from the data, not from the text of the source: active = inhibition above about 80%; inconclusive = no clear call, values can overlap the other calls; inactive = below that.

Experiment: NOMO-1 AML cell viability reduction, primary screen, STK33 inhibitor project, CellTiter-Glo luminescence (AID 2330)
Conditions: NOMO-1 AML viability, 72 h, stronger effect = higher value, concentration not given here

| Compound | inhibition |
| --- | --- |
| C[C@@H]1CCCCO[C@H](CN(C)S(=O)(=O)c2cccs2)[C@@H](C)CN([C@H](C)CO)C(=O)c2cc(NC(=O)Nc3ccccc3)ccc2O1 | 11.8% |
| Cc1ccc(C)c(S(=O)(=O)NC(C)C(=O)Nc2ccc(Br)cc2F)c1 (stereo unspecified) | 1.68% |
| COc1ccc2nc(SCC(=O)Nc3ccc(I)cc3)[nH]c2c1 | 6.89% |
| C[C@@H]1CN([C@H](C)CO)C(=O)Cc2cc(NS(C)(=O)=O)ccc2O[C@@H]1CN(C)C(=O)Nc1ccc2c(c1)OCO2 | -3.88% |
| C[C@@H]1CN([C@H](C)CO)C(=O)c2cc(NC(=O)Cn3cnnn3)ccc2O[C@@H]1CN(C)Cc1ccc(C(F)(F)F)cc1 | 21.9% |
| C[C@@H]1CN([C@H](C)CO)C(=O)Cc2cc(NS(=O)(=O)c3ccc(Cl)cc3)ccc2O[C@@H]1CN(C)S(=O)(=O)c1ccc(Cl)cc1 | 19.9% |
| O=C(Cn1cnc([N+](=O)[O-])n1)Nc1c(Cl)cccc1Cl | -1.21% |
| COC(=O)c1ccc(NCc2cc(O)ccc2O)cc1 | 96.2% (active) |
| C[C@@H]1CC[C@]2(C(=O)O)CC[C@]3(C)C(=CCC4[C@@]5(C)CC[C@H](O)[C@](C)(C(=O)O)C5CC[C@]43C)C2[C@]1(C)O (stereo partly specified) | 29.2% |
| Cn1nc(CC(=O)Nc2ccc3c(c2)oc2ccccc23)c2ccccc2c1=O | 37.5% |
| COc1ccc(NC(=O)N(C)C[C@@H]2Oc3ccc(NC(=O)CCCN(C)C)cc3CC(=O)N([C@H](C)CO)C[C@H]2C)cc1 | -16.5% |
| CC(C)NC(=O)Nc1cccc2c1O[C@H](CN(C)CC1CCCCC1)[C@H](C)CN([C@H](C)CO)C2=O | 7.14% |
| C[C@H](CO)N1C[C@H](C)[C@H](CN(C)S(C)(=O)=O)Oc2ccc(NC(=O)c3ccncc3)cc2CC1=O | -14.9% |
| C[C@@H]1CN([C@@H](C)CO)C(=O)c2cc(NC(=O)Cc3ccccc3)ccc2O[C@@H]1CN(C)CC1CCCCC1 | 17.8% |
| Cc1noc(C)c1NC(=O)Nc1ccc2c(c1)CC(=O)N([C@@H](C)CO)C[C@@H](C)[C@@H](CN(C)Cc1ccc(Cl)c(Cl)c1)O2 | 58.1% |
| Cc1ccc(S(=O)(=O)Nc2ccc3c(c2)C(=O)N([C@H](C)CO)C[C@H](C)[C@H](CN(C)Cc2ccc(C(=O)Nc4ccccc4N)cc2)OCCCC[C@@H](C)O3)cc1 | 127% (active) |
| C[C@@H]1CN([C@@H](C)CO)C(=O)c2cc(NS(=O)(=O)c3ccc(Cl)cc3)ccc2O[C@H]1CN(C)C(=O)Nc1ccc(C(F)(F)F)cc1 | 7.09% |
| Cc1nnc(SCC(=O)N2CCc3ccccc32)n1-c1ccccc1 | 10% |
| Cc1ccc(S(=O)(=O)N(C)C[C@@H]2Oc3ccc(NC(=O)Cc4ccccc4)cc3CC(=O)N([C@H](C)CO)C[C@H]2C)cc1 | 53.4% |
| C[C@@H]1CN([C@H](C)CO)C(=O)Cc2cc(NC(=O)c3ccncc3)ccc2O[C@@H]1CN(C)Cc1ccncc1 | -19.5% |
| Cc1noc(C)c1NC(=O)Nc1ccc2c(c1)C(=O)N([C@@H](C)CO)C[C@H](C)[C@H](CN(C)S(=O)(=O)c1ccc(Cl)cc1)O2 | -6.69% |
